In all, about 3,800 compounds were measured (“cell shape (eccentricity) Z-score vs DMSO control”: median about 1.1, lowest 2% from about -4.7 on). The entries come from a sample that favours the lowest values as a whole.
These molecules were tested on human monocyte-derived macrophages (M0) (assay: cell shape (eccentricity) Z-score vs DMSO control; higher = more elongated, M2-like morphology). Conditions: 20 µM; 24 h; macrophage state: M0 (M-CSF).
Experimental: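 Primary human monocyte-derived macrophages (M-CSF differentiated, pooled from 4 donors, 5000 cells/well in 384-well plates) were treated with each compound at 20 uM for 24 h, then fixed and stained with phalloidin/DAPI and imaged on an Opera Phenix (6 fields, about 1000 cells/well). Cell eccentricity was measured with CellProfiler, and a Z-score (t-test) was computed against 4 DMSO control wells in the same row. Negative values mean round (M1-like) cells and positive values mean elongated (M2-like) cells; the paper's hit cutoffs are Z <= -4 (M1) and Z >= 6 (M2). Scale: negative = round, M1-like.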

| SMILES | cell shape (Z-score) |
| --- | --- |
| CC[C@@H](C(=O)[C@@H](C)[C@@H](O)[C@H](C)[C@@H]1O[C@@H]([C@@H](CC)C(=O)O)CC[C@@H]1C)[C@H]1OC2(C=C[C@@H](O)[C@]3(CC[C@@](C)(C4CC[C@](O)(CC)[C@H](C)O4)O3)O2)[C@H](C)C[C@@H]1C (stereo not given in full) | 1.16 |
| CC(=O)O[C@@H]1C[C@@]2(C)[C@H](c3ccoc3)C[C@H]3O[C@]32[C@]2(C)C(=O)C(=O)C3C(C)(C)C(=O)C=C[C@]3(C)C12 (stereo not given in full) | -3.62 |
| CN1CCc2cc3c(cc2[C@H]1C1OC(=O)c2c1ccc1c2OCO1)OCO3 (stereo not given in full) | 0.327 |
| Cc1c([N+](=O)[O-])oc2ccc3ccccc3c12 | -0.364 |
| COc1cc2c(c(OC)c1OC)-c1ccc(OC)c(=O)cc1C(NC(C)=O)CC2 (stereo not given) | 8.73 |
| O=C1c2ccccc2C(=O)c2ccccc21 | 1.99 |
| CCCn1c(C)c(C(=O)c2cccc3ccccc23)c2ccccc21 | 1.57 |
| CN(C)C(=O)Oc1cc(OC(=O)N(C)C)cc(C(O)CNC(C)(C)C)c1 (stereo not given) | 2.11 |
| CN1C[C@H](C(=O)N[C@]2(C)O[C@@]3(O)[C@@H]4CCCN4C(=O)[C@H](Cc4ccccc4)N3C2=O)C[C@@H]2c3cccc4[nH]cc(c34)C[C@H]21 | 3.57 |
| CCCCC/C=C\C/C=C\C/C=C\C/C=C\CCCC(=O)NCc1ccc(O)c(OC)c1 | -0.144 |
| O=C1Nc2ccccc2C2(CCN(CCc3ccc(C(F)(F)F)cc3)CC2)O1 | -0.107 |
| O=C(Cc1ccc(Cl)c(Cl)c1)N1CCCCC1CN1CCCC1 (stereo not given) | -0.746 |
| CN([N+][O-])c1cc(O)ccc1O | -4.54 |
| c1cncc(C2=NCCC2)c1 | 0.998 |
| Clc1ccc(C(OCCN2CCCCC2)c2ccccc2)cc1 (stereo not given) | 9.16 |
| CC(=O)O[C@@H]1CC2C(C)(C)C(=O)C=C[C@]2(C)C2CC[C@]3(C)C(=CC(=O)O[C@H]3c3ccoc3)[C@@]21C (stereo not given in full) | -6.06 |
| O=c1[nH]c2ccccc2n1C1CCN(CCCC(c2ccc(F)cc2)c2ccc(F)cc2)CC1 | -6.33 |
| CC(=O)O[C@@H](c1nc2ccccc2c(=O)n1[C@@H]1C[C@@]2(OC1=O)c1ccccc1N1C(=O)[C@H](C)N(O)[C@@H]12)C(C)C | 2.14 |
| COc1ccc2c(c1)[nH]c1c(C)nccc12 | -5.5 |
| COc1ccc2c3c([nH]c2c1)[C@H](CC(C)C)N1C(=O)[C@H](CCC(=O)OC(C)(C)C)NC(=O)[C@@H]1C3 | 9.45 |
| C[C@@]12C[C@@H](c3ccoc3)OC(=O)C1CC[C@]1(C)[C@H]2[C@H]2C=C[C@]1(O)C(=O)O2 (stereo not given in full) | -0.795 |
| CC(N)Cn1ccc2cc(F)c(Cl)cc21 (stereo not given) | 0.211 |
| CC(C)NCC(O)c1ccc(N)c(C#N)c1 (stereo not given) | -0.285 |
| C(=C\c1ccccc1)/CN1CCN(CCOC(c2ccccc2)c2ccccc2)CC1 | -5.62 |
| c1ccc2c(c1)[I+]c1ccccc1-2 | -7.52 |
